Compound activity: PubChem, several laboratories
Peg3 prom inh = inhibitors of Peg3 promoter; HeLa PEG-Prom luciferase reporter, luminescence, overnight; inhibition, % at 20 µM; 360,000 tested, 1.7% active;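 active means inhibition of at least 50% at 20 µM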
CF NFkB inh = blocks PAF-induced NF-kB reporter in cystic fibrosis cells; KKLEB NF-kB-GFP reporter, GFP fluorescence overnight; inhibition, % at 5 µM; 360,000 tested, 0.86% active; AID 588850;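 active means at least 50% inhibition at 5 µM, scaled per plate between neutral and stimulator controls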;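 further: PAF is a Pseudomonas aeruginosa culture filtrate used as stimulus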
KKLEB tox = CF airway cell cytotoxicity counter-screen; KKLEB CF airway cells viability, ATPlite luminescence, overnight; hits give low values; cells stimulated with P. aeruginosa culture filtrate; activity change (cytotoxicity), % at 5 µM; 360,000 tested, 0.36% active;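 active means corrected activity change at or below -50% at 5 µM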
Shn3 inh set2 = Schnurri-3 reporter inhibition in Clone20 osteoblasts | 360,000 tested, 0.52% active | inhibition, % at 12.5 µM | AID 588674 | Clone20 osteoblast Shn3 3'UTR firefly luciferase, 24 h;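 active means mean inhibition of at least 75% with every replicate also reaching 75%; inconclusive means mean inhibition at least 75% but some replicate below; inactive means mean inhibition below 75%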
HIF-2a block = HIF-2a inhibition; 360,000 tested, 0.72% active; AID 624352; inhibition, % at 18.8 µM; 786-0 RCC cells HIF-2a reporter, luciferase luminescence, overnight;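 active means inhibition of the luminescence signal of 40% or more relative to plate controls, in a single-dose primary screen at 18.75 µM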
MITF TRPM1 inh = MITF TRPM1 promoter inhibition in SK-MEL-5 cells | SK-MEL-5 TRPM1 promoter luciferase, 24 h | inhibition, % at 12.5 µM | 330,000 tested, 0.83% active;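 active means mean inhibition across replicates of 60% or more, whatever share of single replicates reaches that level; inconclusive means some that reach 60%, reason not given; inactive means mean inhibition across replicates below 60%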
Each line names hits and unclear results; the compound was inactive in the other large screens. This is a sample that favours compounds with a hit; in the whole collection about 2.8% have one here.

CC1(C)CC(=O)C2=C(C1)N=C1c3ccccc3C(=O)C1C2c1ccc(Cl)cc1 (configuration not stated)	Peg3 prom inh 57.6, HIF-2a block 47.1
CN1CCN(c2ccccc2NC(=O)c2ccc(-c3ccc(Cl)c(Cl)c3)o2)CC1	none
O=C(/C(=C/O)N=Nc1ccccc1)c1ccncc1	none
COc1ccc(Cl)cc1/C=C1/C(=O)ON=C1C	none
O=C(O)c1cccnc1C(=O)c1ccccc1	none
COC(=O)C1=C(C)N(Cc2ccccc2)C(=NCC(C)C)N[C@H]1c1cccc(C(F)(F)F)c1	Peg3 prom inh 103.4, MITF TRPM1 inh 96.2
NC(c1csc(NC(=O)Nc2ccc(OC(F)(F)F)cc2)n1)C1CCCCC1 (configuration not stated)	Peg3 prom inh 100, CF NFkB inh 69, KKLEB tox -65 (no result: MITF TRPM1 inh)
COc1ccc(-c2oc3ncnc(NCCCN4CCOCC4)c3c2-c2ccc(OC)cc2)cc1	Peg3 prom inh 64
Cn1ncc2c(=S)[nH]c(=S)[nH]c21	none (no result: Peg3 prom inh, CF NFkB inh, KKLEB tox, Shn3 inh set2, MITF TRPM1 inh)
O=C(NCc1ccccc1)C1=C[C@H](C2CCCCC2)C[C@H](OCc2ccc(CO)cc2)O1	CF NFkB inh 56, KKLEB tox -53
COc1cc(NS(=O)(=O)c2ccc(N/C=C(\C#N)c3nc4cc(Cl)ccc4o3)cc2)nc(OC)n1	MITF TRPM1 inh 77
COC(=O)c1cc(S(=O)(=O)n2nc(C)c(Br)c2C)c(Cl)cc1Cl	Peg3 prom inh 87
COc1cc(-c2noc(C)c2C(=O)NCCc2ccccc2)cc(OC)c1OC	none
COc1ccc(C2CC(c3ccc4ccccc4c3)=NN2C(=O)CNC2CCCCC2)cc1 (configuration not stated)	Peg3 prom inh 90
O=C1/C(=C/c2ccccc2Cl)SC(=S)N1CCC(=O)N1CCCCC1CCO (configuration not stated)	Peg3 prom inh 55
O=C(NCc1ccccc1)c1cc(C2CCCCN2C(=O)c2ccccc2)on1 (configuration not stated)	none (no result: MITF TRPM1 inh)
O=C(CN1CCN(c2ccccc2O)CC1)Nc1ccccc1C(=O)NCCc1ccccc1	none
COC(=O)c1c(NC(=O)CSc2ncn[nH]2)sc(C)c1C	none
O=c1c2cc(Br)ccc2[nH]c(=S)n1Cc1ccccc1	none
COC(=O)C1SCC2C(=O)N(Cc3ccc(Cl)c(Cl)c3)CC(=O)N21 (configuration not stated)	none
Cc1ccc(C)c(OCCC(=O)OC(C)C(=O)Nc2c(C)n(C)n(-c3ccccc3)c2=O)c1 (configuration not stated)	none
O=C1CC(c2ccc(O)c(O)c2)Oc2c1ccc(O)c2O (configuration not stated)	none
CCC(=O)OCCNc1cc(SCCC(=O)OC)c2nonc2c1[N+](=O)[O-]	none
CC(C)(C)OC(=O)N1CCc2onc(-c3ccccc3F)c2C1=O	none (no result: MITF TRPM1 inh)
CCN(CC(=O)Nc1cc(Cl)ccc1C)C(=O)C1CCN(c2ncnc3sc(C)c(C)c23)CC1	Peg3 prom inh 66 (no result: MITF TRPM1 inh)
O=C(OCCN1CCCCC1)c1ccccc1Cl	none
O=C(O)CC1SC(=O)N(CC(=O)c2ccccc2)C1=O (configuration not stated)	none
CC(C)(C)OC(=O)N1Cc2ccccc2C[C@H]1C(=O)NCC(=O)NC1CCCCC1	none
Cc1cccc(CSc2cccc3cccnc23)c1	Shn3 inh set2 96
CCCc1sc(N/N=C/c2ccccn2)nc1-c1ccc(F)cc1	KKLEB tox -51, MITF TRPM1 inh 63
COc1ccc(C2Nc3ccc4ccccc4c3-c3c2c(=O)oc2ccccc32)cc1 (configuration not stated)	Peg3 prom inh 57
Cc1ccc(/C=N/Nc2ccnc3cc(Cl)ccc23)c(C)c1	Peg3 prom inh 111, MITF TRPM1 inh 87
CCOC(=O)c1cc(NC(=O)c2ccc(Cl)cc2)c(=O)n2c1oc1ccc(Cl)cc12	KKLEB tox -58
O=C(N/N=C/c1cc(Br)cc(Br)c1O)c1cccc(S(=O)(=O)N2CCOCC2)c1	Peg3 prom inh 55.1
COc1cccc(/C=N/n2cnc3cc(C)c(C)cc32)c1OC	none
COc1ccc(CC(=O)Nc2cccc(-c3nnc(-c4ccc(C)cc4)o3)c2)cc1OC	Peg3 prom inh 111, MITF TRPM1 inh 62
Cc1cc(Cl)cc2c1NC(=O)[C@]21[C@@H]2C(=O)N(Cc3ccccc3)C(=O)[C@@H]2[C@@H]2CCCN21	none
CC(=O)Oc1ccc(/C=C(\NC(=O)c2ccco2)C(=O)NCc2ccco2)cc1	none
Cc1cc2ncn(/N=C/c3ccc([N+](=O)[O-])s3)c2cc1C	Peg3 prom inh 73
CN1CCN(c2ccccc2NC(=O)c2ccc([N+](=O)[O-])o2)CC1	Peg3 prom inh 61, MITF TRPM1 inh 79
O=C(Nc1c2ccccc2nc2ccccc12)C(Cl)(Cl)Cl	Peg3 prom inh 96
O=C1CN(S(=O)(=O)c2cc(Br)ccc2Br)CCN1	none (no result: MITF TRPM1 inh)
C=CCn1c(C)cc(C(=O)CN2NS(=O)(=O)c3ccccc3C2=O)c1C	none
COc1cc(OC)nc(C(NC(=O)C2CCN(Cc3c[nH]c4ccccc34)CC2)c2ccc(Cl)cc2)n1 (configuration not stated)	Peg3 prom inh 101.2 (no result: MITF TRPM1 inh)
OC(CNc1ccnc2cc(Cl)ccc12)CNC1CCCCC1 (configuration not stated)	Peg3 prom inh 100, MITF TRPM1 inh 91
NC(N)=N/N=C/c1cc([N+](=O)[O-])ccc1O	none
Cc1ccccc1S(=O)(=O)NC(=O)C1(C)CCN1C(=O)c1cccc2ccccc12 (configuration not stated)	none (no result: MITF TRPM1 inh)
COC(=O)C1=C(C)N(Cc2ccccc2)C(=NCc2ccccc2)N[C@H]1c1cccc(C(F)(F)F)c1	Peg3 prom inh 99.5, MITF TRPM1 inh 89.1
CNC[C@H]1Oc2c(NS(=O)(=O)c3cccs3)cccc2C(=O)N([C@H](C)CO)C[C@@H]1C	none
COCCN1C(=O)CSCC1(C)C(=O)Nc1ccc2c(c1)OCCO2 (configuration not stated)	none (no result: Peg3 prom inh, CF NFkB inh, KKLEB tox, Shn3 inh set2, MITF TRPM1 inh)
Cc1ccc(C(=O)Nc2ccccn2)cc1S(=O)(=O)N1CCOCC1	none
CC1Sc2ccc(S(=O)(=O)CCC(=O)NC(C)c3ccccc3)cc2NC1=O (configuration not stated)	none
CN(C)c1ccc(NC(=O)CN2C(=O)c3ccccc3C2=O)cc1	none
CC(C)(C)n1nnnc1C(c1ccc(C(F)(F)F)cc1)N(Cc1ccccc1)Cc1ccco1 (configuration not stated)	Shn3 inh set2 88
CCN(CC(=O)Nc1c(F)cccc1F)C(=O)CCCc1cccs1	none
O=C(Nc1nc(-c2ccccn2)cs1)c1cc(S(=O)(=O)N2CCOCC2)ccc1F	none
COc1cc2c3nnc(-c4ccc(F)cc4)c-3cn(Cc3cccc(C)c3)c2cc1OC	Peg3 prom inh 100, KKLEB tox -77 (no result: MITF TRPM1 inh)
Cc1c(CCCN)c2ccccc2n1Cc1ccccc1	none
Cc1cccc(C)c1NC(=O)CN(C)C(=O)c1cc(S(=O)(=O)N(C)C)ccc1N1CCCC1	Shn3 inh set2 86.6
CCOC(=O)NNC(=O)CCn1c2c(c3ccccc31)CCCC2	CF NFkB inh 62
COc1ccc(CCN(C)c2ccc(S(=O)(=O)N3CCCC3)cn2)cc1OC	none
O=C(COC(=O)CCN1C(=O)/C(=C\C=C\c2ccccc2)SC1=S)Nc1cc(F)ccc1F	HIF-2a block 83, MITF TRPM1 inh 63
